Screening results from PubChem.
Pf Dd2 growth = P. falciparum Dd2 growth inhibitors, primary screen, SYBR Green fluorescence, single dose replicates. activity change, % at 10 µM. 2.3% of 94,000 active. 72 h; stronger effect = lower value; in the data active = activity change below about -80%; inconclusive = no clear call, values can overlap the other calls
C diff HTS = C. difficile growth inhibitors, primary screen, HTS; 0.25% of 86,000 active; Clostridium difficile clinical isolate growth, OD600, 24 h; stronger effect = lower value; AID 1259249, 2017; growth activity, negative = inhibition, % at 16 µg/mL (by protocol);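 active = mean growth activity at or below -80% and every replicate also at or below -80%; inconclusive = mean at or below -80% but some replicate above -80%; inactive = mean growth activity above -80%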;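 also: 0% = DMSO wells and -100% = levofloxacin 16 µg/mL wells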
T cruzi growth-1 = T. cruzi intracellular proliferation inhibitors, primary screen, cell-based, beta-gal Tulahuen parasites, NIH3T3 host, luminescence | T. cruzi beta-gal in NIH3T3, GalScreen luminescence, 90 h | inhibition, % at 8.34 µM | 5.9% of 77,000 active | AID 624255, 2012;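 active = mean inhibition above about 93%, with at least 55% of replicates each passing it, limit read from the data, passing the limit was not always enough; inconclusive = only one of those two conditions holds; inactive = neither condition holds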
T cruzi growth-2 = T. cruzi intracellular proliferation inhibitors, confirmation, cell-based, NIH3T3 host, beta-gal parasite, luminescence, cherry-pick | shares compounds with T cruzi growth-1 | T. cruzi beta-gal in NIH3T3, GalScreen luminescence, 90 h | inhibition, % at 8.35 µM | 72% of 5,600 active | AID 651739, 2012;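 active = mean replicate inhibition above about 95% and at least 55% of replicates individually reaching it, limit read from the data; inconclusive = only one of the two criteria is met; inactive = neither criterion is met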
T cruzi growth-3 = inhibitors of intracellular T. cruzi replication, confirmation, NIH3T3 host cells, beta-gal parasites, cherry-pick, set 2; shares compounds with T cruzi growth-1; T. cruzi beta-gal in NIH3T3, GalScreen luminescence, 90 h; inhibition, % at 2.09 µM; 21% of 5,600 active;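 active = mean inhibition above about 95%, with at least 55% of replicates also reaching it, limit read from the data; inconclusive = meets just one of the two conditions; inactive = meets neither condition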;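 also: plate controls were neutral control median for no effect and positive control median for full effect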
NIH3T3 tox = cytotoxicity in mouse NIH/3T3 fibroblasts, confirmation, cytotoxicity control for T. cruzi proliferation inhibitor project, cell-based, cherry-pick, single point; shares compounds with T cruzi growth-1; NIH/3T3 viability, CellTiter-Glo ATP luminescence, 90 h; cytotoxicity (signal decrease), % at 8.35 µM; 14% of 5,600 active; AID 651742, 2012;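 active = mean signal decrease across replicates above about 35% based on untreated-well scatter, with enough replicates individually passing, limit read from the data; inconclusive = no rule stated though some were filed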;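 also: 0% = median of neutral control wells and 100% = median of positive control wells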
NIH3T3 tox 2 = NIH/3T3 fibroblast cytotoxicity, confirmation, cytotoxicity control, cell-based, cherry-pick, single point, set 2; shares compounds with T cruzi growth-1; NIH/3T3 viability, CellTiter-Glo ATP luminescence, 90 h; inhibition, % at 24.9 µM; 56% of 5,600 active;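 active = mean loss of cell viability signal at or above a set limit, and enough replicates individually reaching it; inconclusive = meets only the mean limit or only the replicate share; inactive = meets neither condition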;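 also: 0% = median of neutral control wells and 100% = median of positive control wells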
The depositor's hits bear a star; ? = inconclusive; . = no result shown. This is a sample that favours compounds with a hit; in the whole collection about 6.8% have one here.

SMILES	Pf Dd2 growth	C diff HTS	T cruzi growth-1	T cruzi growth-2	T cruzi growth-3	NIH3T3 tox	NIH3T3 tox 2
CN1C(=O)CS(=O)(=O)C1c1ccccc1 (stereo unspecified)	.	-3.3	.	.	.	.	.
N[C@@H]1CC[C@@H](CCn2cc(-c3ccccn3)nn2)O[C@H]1CO	-15.6	.	-5.6	.	.	.	.
COc1ccc2c3c([nH]c2c1)[C@@H](CO)N(C(C)=O)CC31CN(C(=O)Nc2c(C)noc2C)C1	32.3	.	.	.	.	.	.
C[C@H]1CN([C@@H](C)CO)S(=O)(=O)c2ccc(-c3ccccc3F)cc2O[C@H]1CN(C)Cc1ccncc1	13.8	-5.3	106.6*	99.0*	91.7	32.2	56.4*
C[C@@H]1CCCCO[C@@H](CN(C)C(=O)Nc2ccc(F)cc2)[C@@H](C)CN([C@H](C)CO)C(=O)c2cc(NC(=O)Nc3cccc4ccccc34)ccc2O1	10.9	-8.3	103.3*	89.2	18.5	3.6	14.6
COc1ccc2c3c([nH]c2c1)[C@H](CO)N(Cc1nccs1)CC31CN(C(=O)C2CC2)C1	-13.8	-2.2	.	.	.	.	.
COc1ccccc1-c1cn(CC[C@@H]2CC[C@H](NC(=O)C3CCCC3)[C@H](CO)O2)nn1	-16.3	6.8	.	.	.	.	.
C[C@@H]1CN([C@@H](C)CO)C(=O)c2cccc(NC(=O)CCCCCC(=O)Nc3ccccc3N)c2O[C@@H]1CN(C)Cc1ccncc1	-2.3	10.3	.	.	.	.	.
C[C@H]1CCCCO[C@@H](CN(C)C(=O)NC2CCCCC2)[C@@H](C)CN([C@@H](C)CO)C(=O)c2cc(NC(=O)Nc3ccc(F)cc3)ccc2O1	-45.6	10.8	108.9*	115.0*	54.8	13.3	5.4
C[C@@H]1CCCCO[C@@H](CN(C)C(=O)c2ccncc2)[C@@H](C)CN([C@H](C)CO)C(=O)c2cc(NS(=O)(=O)c3ccc(Cl)cc3)ccc2O1	25.5	.	58.9	.	.	.	.
C[C@H]1CN([C@@H](C)CO)S(=O)(=O)c2ccc(C#CC3CC3)cc2O[C@H]1CN(C)CC1CC1	-46.5	.	101.2	.	.	.	.
C[C@@H]1CN([C@@H](C)CO)C(=O)c2cccc(NC(=O)c3ccc(-c4nccs4)cc3)c2O[C@H]1CN(C)CC1CCCCC1	-69.7	8.6	99.1*	116.9*	74.3	6.6	15.3
C[C@@H]1CN([C@H](C)CO)S(=O)(=O)c2ccc(Br)cc2O[C@@H]1CN(C)Cc1ccccc1	-7.1	1.1	-4.0	.	.	.	.
C[C@H](CO)N1C[C@H](C)[C@H](CN(C)S(=O)(=O)c2ccccc2)OCCCC[C@H](C)Oc2ccc(NS(=O)(=O)c3ccc(Cl)cc3)cc2C1=O	-32.7	-8.8	117.7*	103.9*	88.2	-18.3	-4.7
CO[C@H](CN(C)C(=O)Nc1ccc(Cl)cc1)[C@H](C)CN(Cc1ccccc1Cl)[C@H](C)CO	-51.1	.	109.4*	108.5*	63.2	?	60.0*
Cc1ccc(S(=O)(=O)Nc2ccc3c(c2)C(=O)N([C@H](C)CO)C[C@@H](C)[C@@H](CN(C)S(=O)(=O)c2ccc(F)cc2)OCCCC[C@@H](C)O3)cc1	-67.2	-9.4	.	.	.	.	.
O=C(C[C@@H]1CC[C@H]2[C@@H](COC[C@H](O)CN2Cc2cccc(C(F)(F)F)c2)O1)NCc1ccccc1	-10.3	.	74.8	.	.	.	.
C[C@H](O)C#Cc1ccc2c(c1)O[C@@H](CN(C)C(=O)C1CCCCC1)[C@@H](C)CN([C@@H](C)CO)S2(=O)=O	-40.7	-0.3	42.8	.	.	.	.
C[C@@H]1CCCCO[C@H](CN(C)S(=O)(=O)c2cccs2)[C@H](C)CN([C@H](C)CO)C(=O)c2cc(NC(=O)Nc3ccc(F)cc3)ccc2O1	-84.6*	-6.7	?	112.7*	99.9*	-16.2	11.5
O=C(c1cnccn1)N1C[C@H]2[C@@H](c3ccccc31)[C@@H](CO)N2CC1CCCC1	7.5	3.9	10.0	.	.	.	.
C[C@H](CO)N1C[C@H](C)[C@H](CN(C)S(=O)(=O)c2ccc(F)cc2)Oc2cc(-c3cccc(F)c3)ccc2S1(=O)=O	-59.5	9.3	123.8*	98.1*	94.6	19.6	54.0*
C[C@@H]1CN([C@@H](C)CO)S(=O)(=O)c2ccc(-c3ccncc3)cc2O[C@@H]1CN(C)Cc1ccccc1	-29.1	-0.5	86.4	.	.	.	.
CC(C)C#Cc1ccc2c(c1)O[C@H](CN(C)C(=O)Nc1ccccc1)[C@@H](C)CN([C@H](C)CO)S2(=O)=O	13.0	-6.0	.	.	.	.	.
COc1ccc(S(=O)(=O)N(C)C[C@@H]2OCCCC[C@@H](C)Oc3ccc(NC(=O)Nc4ccc(F)cc4)cc3C(=O)N([C@@H](C)CO)C[C@H]2C)cc1	-45.5	6.6	111.2*	107.4*	86.9	0.4	13.6
COc1ccc(S(=O)(=O)Nc2ccc3c(c2)C(=O)N([C@@H](C)CO)C[C@@H](C)[C@@H](CN(C)S(=O)(=O)c2ccc(F)cc2)OCCCC[C@@H](C)O3)cc1	-41.7	17.7	79.4	.	.	.	.
SMILES	Pf Dd2 growth	C diff HTS	T cruzi growth-1	T cruzi growth-2	T cruzi growth-3	NIH3T3 tox	NIH3T3 tox 2
C[C@@H]1CCCCO[C@H](CN(C)S(=O)(=O)c2ccccc2)[C@@H](C)CN([C@@H](C)CO)C(=O)c2cc(NC(=O)Nc3ccc(C(F)(F)F)cc3)ccc2O1	-81.7*	-10.6	102.9*	106.3*	108.6*	41.9*	69.6*
O=C(C[C@@H]1CC[C@@H](NS(=O)(=O)c2ccccc2F)[C@@H](CO)O1)NCCCN1CCOCC1	9.2	.	17.1	.	.	.	.
O=C(Nc1ccccc1Cl)N1C[C@@H]2[C@H](c3ccccc31)[C@@H](CO)N2C(=O)c1cccnc1	9.9	-3.9	10.3	.	.	.	.
CCCC#Cc1ccc2c(c1)O[C@@H](CN(C)C(=O)C1CC1)[C@H](C)CN([C@@H](C)CO)S2(=O)=O	-40.9	-4.2	47.9	.	.	.	.
COc1ccc(NC(=O)Nc2ccc3c(c2)C(=O)N([C@@H](C)CO)C[C@H](C)[C@@H](CN(C)S(=O)(=O)c2ccc(Cl)cc2)OCCCC[C@@H](C)O3)cc1	-79.8	-3.1	106.7*	108.7*	112.1*	0.7	18.2
COc1cccc(NC(=O)N(C)C[C@@H]2Oc3cc(C#Cc4ccc(F)cc4)ccc3S(=O)(=O)N([C@@H](C)CO)C[C@@H]2C)c1	-86.2*	5.4	98.0*	101.6*	106.8*	45.1*	20.5
Cc1ccc(S(=O)(=O)Nc2ccc3c(c2)C(=O)N([C@H](C)CO)C[C@H](C)[C@H](CN(C)CC2CC2)OCCCC[C@H](C)O3)cc1	-27.6	1.4	?	?	47.6	-15.1	13.4
CC(C)CC#Cc1ccc([C@@H]2[C@@H](CO)N3CCCCN(C(=O)NC4CCCC4)C[C@@H]23)cc1	-11.4	18.4	101.7*	100.6*	63.8	19.9	107.4*
